The text below walks through data of PubChem BioAssay (Tox21).

A short description of experiment [1]: qHTS assay to identify small molecule antagonists of the peroxisome proliferator-activated receptor delta (PPARd) signaling pathway - cell viability counter screen (AID 743213; active = well fitted curve in the direction sought with a large enough effect in the repeat runs; an effect the other way counts as inactive or inconclusive; note: % is set by controls: 0 for no effect and ±100 for the full control effect; nearly all actives have a fitted effect of over 50% in size). The method in brief: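 Viability counter-screen, qHTS format: PPARd-bla HEK293H, L165041 300 nM final, 17 h compound exposure at 37 C, CellTiter-Glo luminescence after 30 min RT.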
Experiment [2] has as its target Peroxisome proliferator-activated receptor delta (Homo sapiens) (UniProt Q03181). Description: qHTS assay to identify small molecule antagonists of the peroxisome proliferator-activated receptor delta (PPARd) signaling pathway (AID 743215; active = well fitted inhibition curve with a large enough effect in the signal ratio in the repeat runs, not every such curve was filed as active; the % refers to the signal ratio;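 note: cells stimulated with agonist L165041 at 300 nM final during compound exposure; series mostly up to about 62 µM; % is set by controls: 0 for no effect and ±100 for the full control effect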). The procedure, abridged: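 Inhibition of L165041-driven (300 nM final) PPARd signaling is scored in HEK293H UAS-bla cells. Exposure lasts 17 h at 37 C; beta-lactamase activity is then read by FRET substrate fluorescence after 2 h at room temperature.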
A general note: In qHTS, concentration-response curves come from the screen itself.

In experiment [3] the target is Bile acid receptor (Homo sapiens) (UniProt Q96RI1). Nature of the experiment: qHTS assay to identify small molecule antagonists of the farnesoid-X-receptor (FXR) signaling pathway (AID 743217; active = well fitted inhibition curve with a large enough effect in the signal ratio in the repeat runs, not every such curve was filed as active; the % refers to the signal ratio; note: % is set by controls: 0 for no effect and ±100 for the full control effect). The procedure, abridged: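 Antagonist mode against 50 uM (final) chenodeoxycholic acid stimulation in FXR-bla HEK 293T cells, 16 h at 37 °C. Inhibition detected as reduced beta-lactamase activity via LiveBLAzer B/G FRET fluorescence after 2 h at room temperature.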

Experiment [4] can be described thus: qHTS assay to identify small molecule agonists of the farnesoid-X-receptor (FXR) signaling pathway - cell viability counter screen (AID 743218; active = well fitted curve in the direction sought with a large enough effect in the repeat runs; an effect the other way counts as inactive or inconclusive; note: nearly all actives have a fitted effect of over 45% in size; note: potency is the fitted concentration of half-maximal effect). The method in brief:
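Cytotoxicity counter-screen run in parallel, same wells: FXR-UAS-bla HEK 293T cells dosed 16 h at 37 C, viability read by CellTiter-Glo luminescence after 30 min at room temperature.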

Experiment [5] addresses Bile acid receptor (Homo sapiens) (UniProt Q96RI1). Description: qHTS assay to identify small molecule agonists of the farnesoid-X-receptor (FXR) signaling pathway (AID 743220; active = well fitted activation curve with a large enough effect in the signal ratio in the repeat runs, not every such curve was filed as active; the % refers to the signal ratio; note: % is set by controls: 0 for no effect and ±100 for the full control effect). The method in brief:
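Beta-lactamase reporter under UAS control in GeneBLAzer FXR HEK 293T cells (5000/well) measured with LiveBLAzer FRET substrate after 2 h at room temperature. Compound exposure lasted 16 h at 37C.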

The nature of experiment [6]: qHTS assay to identify small molecule antagonists of the farnesoid-X-receptor (FXR) signaling pathway - cell viability counter screen (AID 743221; active = well fitted cell-killing curve with a large enough effect in the repeat runs, not every such curve was filed as active; note: nearly all actives have a fitted effect of over 50% in size; note: potency is the fitted concentration of half-maximal effect). The procedure, abridged:
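Cytotoxicity counter screen run in the FXR-bla reporter wells: HEK 293T cells exposed to compound with 50 uM (final) chenodeoxycholic acid for 16 h, 37 C, then viability measured by CellTiter-Glo luminescence after 30 min, room temperature.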

Experiment [7] concerns the target Vitamin D3 receptor (Homo sapiens) (UniProt P11473). Nature of the experiment: qHTS assay to identify small molecule agonists of the vitamin D receptor (VDR) signaling pathway (AID 743222). Note: % is set by controls: 0 for no effect and ±100 for the full control effect. The procedure, abridged: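 Quantitative HTS agonist-mode screen: compounds in DMSO were pin-transferred onto VDR-bla cells and incubated 16 h at 37C, 5% CO2. Reporter activity was detected with LiveBLAzer B/G FRET substrate after 2 h at room temperature.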

Experiment [8] is described as follows: qHTS assay to identify small molecule agonists of the vitamin D receptor (VDR) signaling pathway - cell viability counter screen (AID 743224; active = well fitted curve in the direction sought with a large enough effect in the repeat runs; an effect the other way counts as inactive or inconclusive; note: series mostly up to about 63 µM; % is set by controls: 0 for no effect and ±100 for the full control effect; nearly all actives have a fitted effect of over 50% in size). The procedure, abridged: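 Viability is measured in the same wells as the VDR-bla reporter assay: after 16 h compound treatment and 2 h substrate loading, CellTiter-Glo is added and luminescence read 30 min later.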

Experiment [9] can be described thus: qHTS assay to identify small molecule antagonists of the vitamin D receptor (VDR) signaling pathway - cell viability counter screen (AID 743225; active = well fitted curve in the direction sought with a large enough effect in the repeat runs; an effect the other way counts as inactive or inconclusive; note: % is set by controls: 0 for no effect and ±100 for the full control effect; nearly all actives have a fitted effect of over 50% in size). The method in brief: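 Cytotoxicity counter screen read by CellTiter-Glo luminescence (30 min, room temperature) in the same wells as the VDR-bla antagonist readout. HEK 293T VDR-UAS-bla cells had 16 h at 37C with compound and 3 nM (final) 1-alpha,25-dihydroxyvitamin D3, then 2 h with FRET substrate.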

Experiment [10] can be described thus: qHTS assay to identify small molecule agonists of the NFkB signaling pathway (AID 1159509; active = well fitted curve in the direction sought with a large enough effect in the signal ratio in the repeat runs, not every such curve was filed as active; the % refers to the signal ratio). The method in brief:
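NFkB-bla ME-180 cells carry a beta-lactamase reporter under an NF-kB response element. They were plated overnight, then exposed to compounds for 5 h at 37 C. Read-out is LiveBLAzer FRET after 1.5 hr at room temperature (405 nm excitation; 460/530 nm emission).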

The nature of experiment [11]: qHTS assay to identify small molecule agonists of the NFkB signaling pathway - cell viability counter screen (AID 1159515). Note: series mostly up to about 61 µM; % is set by controls: 0 for no effect and ±100 for the full control effect; nearly all actives have a fitted effect of over 55% in size. The procedure, abridged:
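Multiplexed viability readout: after the 5 hr compound exposure and 1.5 hr FRET substrate step, CellTiter-Glo reagent went into the same NFkB-bla ME-180 wells; ATP luminescence was measured after 30 min at room temperature.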

The nature of experiment [12]: qHTS assay to identify small molecule agonists of the endoplasmic reticulum stress response signaling pathway (AID 1159516; active = well fitted activation curve with a large enough effect in the signal ratio in the repeat runs, not every such curve was filed as active; the % refers to the signal ratio; note: % is set by controls: 0 for no effect and ±100 for the full control effect). The method in brief:
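Tox21 10K library screened in quantitative HTS format on ESRE-bla HeLa cells, a beta-lactamase reporter under ER stress response element control; 5 hr treatment, FRET read.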

Experiment [13] is described as follows: qHTS assay to identify small molecule antagonists of the retinoid-related orphan receptor gamma (ROR-gamma) signaling pathway - cell viability counter screen (AID 1159520; active = well fitted curve in the direction sought with a large enough effect in the repeat runs; an effect the other way counts as inactive or inconclusive). The procedure, abridged: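 Tet-on ROR gamma CHO cells (1,000/well) were plated 4 hr, given compounds in DMSO for 2 hr at 37 C, then induced with 1 uM final doxycycline for 16 hr. Viability was read as ATP by CellTiter-Glo luminescence after 30 min.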

In experiment [14] the target is Nuclear receptor ROR-gamma (Homo sapiens) (UniProt P51449). Description: qHTS assay to identify small molecule antagonists of the retinoid-related orphan receptor gamma (ROR-gamma) signaling pathway (AID 1159521; active = well fitted curve in the direction sought with a large enough effect in the repeat runs; an effect the other way counts as inactive or inconclusive). The procedure, abridged: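 Antagonist read-out: drop in luminescence (ONE-Glo) from an RORE-LUC reporter in CHO cells with doxycycline-inducible ROR-gamma; 2 hr compound pretreatment, 1 uM doxycycline, 16 hr incubation at 37 C.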

Experiment [15] is described as follows: qHTS assay to identify small molecule agonists of the AP-1 signaling pathway - cell viability counter screen (AID 1159525). Note: nearly all actives have a fitted effect of over 55% in size. The procedure, abridged: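 ME-180 AP-1-bla, 2500 cells/well, Opti-MEM + 0.5% dialyzed FBS; overnight 37 °C; cpd 15-pt titration, 5 h 37 °C; CellTiter-Glo 30 min RT; luminescence read; normalised to TOAB and DMSO controls.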
A short description of experiment [16]: qHTS assay to identify small molecule agonists of the AP-1 signaling pathway (AID 1159526). Note: % is set by controls: 0 for no effect and ±100 for the full control effect.
Experiment [17] addresses Retinoic acid receptor RXR-alpha (Homo sapiens) (UniProt P19793). Nature of the experiment: qHTS assay to identify small molecule agonists of the RXR signaling pathway (AID 1159527). Note: nearly all actives have a fitted effect of over 35% in size. Note: potency is the fitted concentration of half-maximal effect. The method in brief: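 Agonist-mode beta-lactamase reporter assay: HEK 293T RXR-alpha-UAS-bla cells treated 16 hr at 37 C with compounds, 9-cis retinoic acid as positive control. LiveBLAzer FRET substrate, 405 nm excitation, 460/530 nm emission.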

Experiment [18] addresses Vitamin D3 receptor (Homo sapiens) (UniProt P11473). Nature of the experiment: qHTS assay to identify small molecule antagonists of the vitamin D receptor (VDR) signaling pathway (AID 743223; active = well fitted inhibition curve with a large enough effect in the signal ratio in the repeat runs, not every such curve was filed as active; the % refers to the signal ratio; note: % is set by controls: 0 for no effect and ±100 for the full control effect). The procedure, abridged:
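Antagonist mode: compound added to VDR-bla cells alongside agonist 1alpha,25-dihydroxyvitamin D3 (3 nM final), incubation 16 h at 37C. Read-out is LiveBLAzer FRET fluorescence, 2 h at room temperature.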

A short description of experiment [19]: qHTS assay to identify small molecule agonists of the endoplasmic reticulum stress response signaling pathway - cell viability counter screen (AID 1159517). The procedure, abridged:
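CellTiter-Glo was added to wells already read for beta-lactamase FRET, and luminescence was recorded 30 min later. Cells: ESRE-bla HeLa, 1,500 per well, compound exposure 5 hr at 37 C.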

Experiment [20] deals with Peroxisome proliferator-activated receptor delta (Homo sapiens) (UniProt Q03181). Nature of the experiment: qHTS assay to identify small molecule agonists of the peroxisome proliferator-activated receptor delta (PPARd) signaling pathway (AID 743212). Note: % is set by controls: 0 for no effect and ±100 for the full control effect. The method in brief:
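A PPARd-bla HEK293H line with beta-lactamase under an Upstream Activator Sequence is treated with compounds at 37 C. Substrate loading for 2 h at room temperature precedes the fluorescence measurement.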

The structures appear in SMILES notation. Records with an inconclusive call do not appear. A number with no mark means an inactive call. Active and inactive are the calls of the source. Unless noted, calls come from the whole dose curve.

Chain of Vitamin D3 receptor (Homo sapiens) (P11473 whole entry, looked up): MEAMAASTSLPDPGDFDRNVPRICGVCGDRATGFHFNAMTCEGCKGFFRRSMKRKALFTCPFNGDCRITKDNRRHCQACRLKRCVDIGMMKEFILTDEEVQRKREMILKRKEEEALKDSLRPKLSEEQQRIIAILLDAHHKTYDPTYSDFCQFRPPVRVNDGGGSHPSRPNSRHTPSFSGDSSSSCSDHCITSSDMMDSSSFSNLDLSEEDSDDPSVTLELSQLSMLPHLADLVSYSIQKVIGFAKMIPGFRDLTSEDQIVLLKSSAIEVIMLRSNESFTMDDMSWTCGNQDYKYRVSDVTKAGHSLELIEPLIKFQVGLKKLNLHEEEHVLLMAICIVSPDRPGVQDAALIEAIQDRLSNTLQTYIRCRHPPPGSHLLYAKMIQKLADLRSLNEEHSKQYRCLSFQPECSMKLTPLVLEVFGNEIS
Chain of Peroxisome proliferator-activated receptor delta (Homo sapiens) (Q03181 whole entry, looked up): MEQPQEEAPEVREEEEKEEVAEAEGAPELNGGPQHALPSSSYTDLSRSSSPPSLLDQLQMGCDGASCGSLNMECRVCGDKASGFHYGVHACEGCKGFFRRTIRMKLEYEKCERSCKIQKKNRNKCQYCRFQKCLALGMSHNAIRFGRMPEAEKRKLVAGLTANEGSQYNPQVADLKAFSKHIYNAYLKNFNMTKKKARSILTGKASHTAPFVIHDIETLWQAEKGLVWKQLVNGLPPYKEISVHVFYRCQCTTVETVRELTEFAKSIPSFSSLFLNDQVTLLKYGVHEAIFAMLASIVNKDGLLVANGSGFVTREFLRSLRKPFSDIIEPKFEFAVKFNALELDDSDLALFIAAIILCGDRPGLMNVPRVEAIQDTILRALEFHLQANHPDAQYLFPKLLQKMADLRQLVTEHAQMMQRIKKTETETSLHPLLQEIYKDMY
Chain of Retinoic acid receptor RXR-alpha (Homo sapiens) (P19793 whole entry, looked up): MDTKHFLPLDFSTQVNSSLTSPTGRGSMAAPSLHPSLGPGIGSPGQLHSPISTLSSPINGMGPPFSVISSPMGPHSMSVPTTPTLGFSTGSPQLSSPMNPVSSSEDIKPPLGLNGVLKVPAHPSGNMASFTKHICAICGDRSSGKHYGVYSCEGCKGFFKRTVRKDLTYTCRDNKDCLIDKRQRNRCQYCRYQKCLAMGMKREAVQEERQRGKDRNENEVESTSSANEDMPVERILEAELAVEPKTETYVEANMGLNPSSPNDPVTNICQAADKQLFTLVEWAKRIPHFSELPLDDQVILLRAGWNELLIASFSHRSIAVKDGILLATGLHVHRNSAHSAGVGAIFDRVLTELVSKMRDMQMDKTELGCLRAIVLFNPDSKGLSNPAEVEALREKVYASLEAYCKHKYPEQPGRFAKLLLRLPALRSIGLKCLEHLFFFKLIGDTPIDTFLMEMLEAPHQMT
Chain of Bile acid receptor (Homo sapiens) (Q96RI1 whole entry, looked up): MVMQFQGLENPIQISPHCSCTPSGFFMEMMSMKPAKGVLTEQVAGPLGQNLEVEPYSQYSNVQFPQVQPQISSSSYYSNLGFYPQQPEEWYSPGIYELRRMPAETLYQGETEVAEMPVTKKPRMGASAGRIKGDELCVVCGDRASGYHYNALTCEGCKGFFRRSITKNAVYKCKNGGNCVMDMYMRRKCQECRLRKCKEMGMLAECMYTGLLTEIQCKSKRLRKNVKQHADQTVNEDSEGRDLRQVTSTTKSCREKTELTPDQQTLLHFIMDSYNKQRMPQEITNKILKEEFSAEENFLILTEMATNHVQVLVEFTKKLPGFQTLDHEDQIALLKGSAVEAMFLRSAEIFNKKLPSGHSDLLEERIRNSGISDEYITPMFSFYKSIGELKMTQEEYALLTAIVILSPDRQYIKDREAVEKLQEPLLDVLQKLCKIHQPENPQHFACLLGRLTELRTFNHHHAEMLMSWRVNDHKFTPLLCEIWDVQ

`CCN(CC)CCNC(=O)c1ccc(NC(C)=O)cc1`: the Potency result in [1], in experiment [2], in experiment [3], in experiment [4], in experiment [5] and in [6] was “inactive” each time. Moreover, the Potency entry in experiment [8], in experiment [9], in experiment [13], in experiment [14] and in experiment [17] was “inactive” in each case. The compound was classed as inactive in experiment [7], in [10], in [11], in experiment [12], in experiment [15] and in experiment [16].
For the compound `COc1ccccc1N=Nc1c(S(=O)(=O)O)cc2cc(S(=O)(=O)O)cc(NC(C)=O)c2c1O`, the Potency result in experiment [1], in experiment [4], in [6], in experiment [8], in [9] and in experiment [17] was “inactive” throughout. In addition, the compound was classed as inactive in experiment [7], in experiment [18], in [10], in [11], in experiment [12] and in experiment [19]. Also, the compound was called inactive in experiment [15] and in experiment [16].
As to `CC(C)(C)C(=O)O`, the Potency result in experiment [20], in experiment [1], in experiment [2], in experiment [3], in experiment [4] and in [6] was “inactive” each time. The Potency entry in [8], in [9], in experiment [13] and in [14] was “inactive” in each case. Besides, the compound was called inactive in experiment [7], in [10], in experiment [11], in experiment [12], in experiment [15] and in experiment [16]. Further, in experiment [17], the Potency is 39.1 µM (active).
Regarding `c1ccc(COCc2ccccc2)cc1`, the Potency result in [20], in [1], in [2], in experiment [3], in experiment [4] and in experiment [6] was “inactive” in each case. The Potency result in [8], in experiment [9], in experiment [13], in [14] and in [17] was “inactive” in each case. Also, the outcome in [7], in experiment [18], in [10], in experiment [11], in experiment [12] and in experiment [15] was inactive. The outcome in experiment [16] was inactive.
Turning to `COC(=O)Nc1nc2ccc(C(=O)c3cccs3)cc2[nH]1`, the Potency result in [5], in experiment [8] and in experiment [9] was “inactive” in each case. Further, the result in [7], in experiment [10], in [11], in experiment [12], in [19] and in experiment [15] was inactive.
For `CNC(=S)NC`, the Potency result in experiment [1], in experiment [3], in [5] and in [8] was “inactive” throughout. In addition, the figures for the Potency in [4], in experiment [6] and in [17] were 17.4 µM (active), 38.9 µM (active) and 38.9 µM (active), respectively. Moreover, the call in experiment [7], in [10], in [11], in experiment [12], in [19] and in [15] was inactive. For the same compound, in experiment [16], the compound was called inactive.
As to `CCCCCCCCCCCCCCCCBr`, the Potency result in experiment [20], in experiment [1], in [2], in experiment [4], in experiment [6] and in experiment [8] was “inactive” each time. For the same compound, the Potency result in experiment [9] is “inactive”. Further, the result in experiment [7], in experiment [18], in experiment [10], in experiment [11] and in [12] was inactive. The activity, negative = cytotoxicity in experiment [13] is 1.45% [at 19 µM]. Moreover, in [14], the activity change, negative = inhibition was 15.4% [at 19 µM]. In addition, in [15], the viability change, negative = cytotoxic is 3.43% [at 15.8 µM]. Moreover, the results for the activation in experiment [16] and in experiment [17] were -6.6% [at 15.8 µM] and 0.932% [at 15.8 µM], respectively.
With `O=C(OCCOCCO)c1ccccc1Nc1cccc(C(F)(F)F)c1`, the Potency result in [20], in experiment [1], in experiment [2], in experiment [6], in [8] and in experiment [9] was “inactive” throughout. Also, the result in experiment [7], in experiment [18], in experiment [10], in [11], in [12] and in experiment [19] was inactive. Further, the call in experiment [15] and in experiment [16] was inactive.
